# The list is not random: actives were taken first. Their share in the collection is about 2.1%.
# Abeta rescue: A-beta toxicity reversal in yeast. yeast expressing A-beta42, growth rescue, OD600, 48 h; response scale: 0% DMSO, 100% iron-clioquinol control. Potency, µM (top dose mostly 46.1 µM), actives largely listed as activators. 0.063% of 410,000 active. AID 1347071; further: nearly all actives have a fitted effect of over 55% in size
#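 Growth rescue measured by 600 nm absorbance after 48 h yeast culture at 30 C with compound. Values normalized between DMSO and an equimolar ferric chloride plus clioquinol control.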
# FUS suppressor: rescues growth of FUS-expressing yeast | Potency, µM (titrated, usually from 76.6 µM), hits mostly activators | 0.24% of 390,000 active | S. cerevisiae FUS-expressing, growth rescue, OD600, 24 h;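 further: plate controls were DMSO vehicle for no effect and reference control for full effect; nearly all actives have a fitted effect of over 55% in size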
#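 Cultures pregrown in 2.5% raffinose medium are shifted to minimal medium containing 2% galactose to express toxic FUS. Compounds are tested at several concentrations. After 24hr at 30C, growth is quantified at 600 nm absorbance.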
# aSyn rescue: inhibitors of alpha-synuclein toxicity in yeast | Yeast expressing alpha-synuclein, growth rescue, BacTiter-Glo, 24 h | Potency, µM (top dose mostly 46.1 µM), inactives show at the top dose growth rescue (activation), actives largely listed as activators | 0.14% of 370,000 active; further: % of control where 0% means no effect; nearly all actives have a fitted effect of over 65% in size
#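 Readout is rescue of growth in alpha-synuclein-expressing yeast, so inhibitors of toxicity appear as activators. Growth after 24 hr at 30 deg C in galactose medium is quantified by luminescence.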
# TDP-43 yeast inh: TDP-43 toxicity inhibition in yeast. TDP-43 expressing yeast growth rescue, BacTiter-Glo, 24 h. AID 652104. 1.8% of 410,000 active. Potency, µM (doses to about 46.1 µM), for inactives: at the top dose growth rescue (activation), usual class: activators; further: % of control where 0% means no effect; nearly all actives have a fitted effect of over 50% in size
#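 Yeast cells expressing TDP-43 under galactose induction are exposed to compounds for 24 hr at 30 deg C. BacTiter-Glo luminescence measures growth, so protective compounds score as activators.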
# Active calls of the source: *; i = inactive; ? = inconclusive; · = no result given; ! = a repeat was not active; [ ] = dose if it differs, or a comment. The call rests on the fitted dose curve; in most records, active means well fitted curve in the direction sought with a large enough effect; inconclusive means small, poorly fitted or top-dose-only effect, or another doubt; inactive means no such curve, though single readings can be large; an effect the other way counts as inactive or inconclusive. Potency means the concentration at half of the fitted maximal effect.
SMILES,Abeta rescue,FUS suppressor,aSyn rescue,TDP-43 yeast inh
CCCCCOc1ccc(C(=O)N(Cc2ccccc2)C2CCS(=O)(=O)C2)cc1 (stereo not given),i,?,·,20µM*
Cc1ccc(NC(=O)CSc2nc3ccccc3nc2N2CCOCC2)cc1,i,32µM*!,12%,?
C=Cc1ccc(Cn2c(=O)n(-c3ccccc3C)c(=O)c3c4c(sc32)CN(C(C)=O)CC4)cc1,i,?,·,?
CN(C)/[N+]([O-])=N\Oc1cc(OC(=O)c2ccc(N)cc2)c([N+](=O)[O-])cc1[N+](=O)[O-],·,·,-32%,·
COC(=O)C1=C(C(=O)OC)C(c2cc(Cl)ccc2O)c2sc(=O)[nH]c2S1 (stereo not given),i,i,14µM*,-14%
CC1(C)CC2CC(C)(CN2C(=O)COC(=O)c2ccc(O)cc2O)C1 (stereo not given),10µM*,i,-11%,19%
COC(=O)c1sccc1Oc1c(Cl)cccc1[N+](=O)[O-],i,i,2%,20µM*
N#CCCN1CCN(C(=S)c2ccc(-c3ccc(Cl)cc3)o2)CC1,i,i,7%,13µM*
CCC(C)NS(=O)(=O)c1ccc2[nH]c(=O)oc2c1 (stereo not given),·,i,·,·
COC1=CC(=O)OC12CCCCC2,i,i,1%,16%
COc1cccc2c(NCc3ccccc3)nc(-n3c(N)nc4ccccc43)nc12,·,i,·,·
CCN(CC)C(=O)C1CCN(S(=O)(=O)c2c(C)noc2/C=C/c2cccc(C)c2)CC1,i,20µM*,1%,0%
O=C(CSc1nc2ncccc2o1)Nc1cccc(C(F)(F)F)c1,13µM*,i,·,10µM*
CN(Cc1ccccc1)C(=O)OCc1cn(Cc2cc(F)ccc2F)nn1,·,i,·,·
CCN(C(=O)Cn1c(=O)oc2cc(S(=O)(=O)N3CCCCCC3)ccc21)c1cccc(C)c1,i,i,·,10%
CCc1ccc(S(=O)(=O)NCCc2csc(-c3cccnc3)n2)s1,?,i,-26%,13µM*
C/C(=N/NC(=O)CSc1nnc(-c2ccccc2)n1-c1ccc(Cl)cc1)c1cccc(O)c1,·,i,·,·
CC(C)=CNNC(=O)c1ccc(O)cc1,·,·,-3%,·
CCN(CC)C(=O)CC[C@H]1CC[C@]2(CCCN(S(=O)(=O)C3CCCCC3)C2)O1,·,i,·,·
Cc1cc(C)cc(N2C(=O)CSC23C(=O)N(Cc2c(F)cccc2Cl)c2ccccc23)c1 (stereo not given),i,i,1%,?
COc1cc(OC)c(C(=O)OCN2C(=O)c3ccccc3C2=O)cc1OC,i,i,-8%,-1%
CCN(CC)C(=O)c1sc2c(c1C)c(=O)n(-c1ccc(OC)cc1OC)c(=O)n2CC(=O)c1ccc(Cl)cc1,i,20µM*,·,6%
CCOC(=O)c1ccc(N2CCN(c3ccccc3F)CC2)c(NC(=O)Nc2ccc(Cl)c(Cl)c2)c1,i,i,·,7%
Cc1nc2sc(C(=O)NCc3ccc4c(c3)OCO4)c(N)c2c(C)c1Cl,·,i,·,·
CC(=O)N1CCCc2cc(S(=O)(=O)N3CCCC(C(=O)N4CCN(c5cc(C)ccc5C)CC4)C3)ccc21 (stereo not given),i,13µM*!,7%,-8%
SMILES,Abeta rescue,FUS suppressor,aSyn rescue,TDP-43 yeast inh
Cc1ccc([C@@H]2CC=C(C(=O)O)[C@H](c3ccc(F)cc3)N2S(=O)(=O)c2ccccc2C)cc1,i,i,-7%,28µM*
O=c1oc2ccccc2cc1-c1csc(Nc2nc3c(F)cccc3s2)n1,i,·,1%,-3%
O=C1CCC[C@H]2C[C@H](NCc3ccccc3F)CC[C@]23CCCN13,·,i,·,·
O=C(c1cccs1)C1CCN(c2ncnc3sccc23)CC1,·,i,·,·
CCOc1ccc(CCNC(=O)c2cc3ccsc3n2C)cc1OC,·,i,·,·
Cc1cccc(NC(=O)CN2CCSc3ccccc32)c1,i,i,1%,8%
Cc1ccc(-n2cc(C(=O)c3cc(Cl)ccc3O)cc(C#N)c2=O)cc1,i,·,0%,14µM*
O=C(CCSCc1cccc(Cl)c1)NCc1ccc(F)cc1Cl,?,i,·,22µM*
C/C(=N\Nc1ccccc1Cl)c1ccc(-n2ccnc2)cc1,i,i,0%,7.1µM*
CC(=O)/C=C\c1ccc(OC(=O)c2cccnc2)cc1,i,i,9%,20µM*
CC(C)N(C(=O)[C@H]1C[C@H](CC(=O)NCc2ccco2)C(=O)N2CCc3c([nH]c4cc(-c5ccco5)ccc34)[C@]12C)C(C)C,i,?,?,13µM*
Oc1ccccc1/C=N/Nc1cccc2cccnc12,i,i,-17%,18µM*
O=C(CCCOc1ccc(Cl)cc1Cl)N/N=C/c1ccccc1,i,·,12%,0%
Cc1ccc(NCc2cccn2-c2nnc(N3CCCCCC3)s2)cc1,i,i,1%,30%
Cc1cc(C)c(S(=O)(=O)NCC(c2cccs2)S(=O)(=O)c2ccccc2)c(C)c1 (stereo not given),i,i,·,2.8µM*
O=C(NC1CCCCCC1)c1ccc(CS(=O)(=O)Cc2ccccc2F)o1,i,i,3%,1%
COCc1cccc(-c2csc(C(O)c3ccc(F)c(F)c3)n2)c1 (stereo not given),i,i,?,20µM*
COc1cc(/C=C(\C#N)C(=O)NC2CCCCC2C)ccc1OS(=O)(=O)c1ccc(C)cc1 (stereo not given),i,i,0%,15%
NNc1nc(-c2ccccc2Cl)c2cc(Br)ccc2n1,i,i,9%,16µM*
COc1ccc(/C=C\c2onc(C)c2S(=O)(=O)N2CCC(C(=O)Nc3cccc(OC)c3)CC2)cc1,i,?,·,-3%
CNc1cc(C)c(C#N)c2nc3ccccc3n12,i,i,-2%,?
Cc1ccc2ccc3c(c2n1)NS(=O)(=O)c1ccc(C(F)(F)F)cc1-3,·,·,10µM*,·
CCc1nc(Nc2ccccc2OC)c2oc3ccccc3c2n1,i,i,-2%,13µM*
Cc1ccc(CNC(=O)c2sc3nc4n(c(=O)c3c2C)CCCC4)cc1,i,i,·,13µM*
CCCCNC(=O)Cn1c(SCc2cccc(F)c2)nc2ccncc21,·,·,-2%,·
SMILES,Abeta rescue,FUS suppressor,aSyn rescue,TDP-43 yeast inh
COc1ccc(OC(C)C(=O)N(C)Cc2nc(-c3ccccc3)no2)cc1 (stereo not given),i,i,1%,?
O=C(Nc1nnc(-c2ccco2)o1)c1ccc(Cl)s1,i,i,7%,?
Cc1ccc2c(c1)c(C)c(C)n2CC(O)Cn1nnc2ccccc21 (stereo not given),10µM*,?,?,?
CCc1nc(NCc2ccc3c(c2)OCO3)c2oc3ccccc3c2n1,i,i,-12%,11µM*
Cc1ccc(Cl)cc1N(C)C(=O)c1cc2ccc3cccnc3c2[nH]1,i,?,·,25µM*
O=c1oc2c(CN3CCOCC3)c(O)ccc2cc1-c1ccc(Cl)cc1,i,i,·,13µM*
O=C1c2ccccc2C(=O)N1c1ccc(O)cc1,·,·,-2%,·
C[C@H]1[C@@H](NC(=O)c2ccc(C(C)(C)C)cc2)CC[C@@]23CCCN2C(=O)CCC[C@@H]13,·,i,·,·

# Screening data from PubChem BioAssay.
